# Measured values as given in PubChem BioAssay (EPA / NIEHS).
# “And” between values parts separate entries of the source, which are not always exact repeats. Equal values may be shown once. A structure can be active in one record and inactive in another. The source made the active and inactive calls. The calls were made as follows: active = hit-call score of the fitted dose curve at least 0.9, where 1 is the maximum; inactive = score below 0.9.
# Read-out: Monocyte Chemoattractant Protein-1 (MCP1), CCL2 (gene 6347)
# Experiment: BSK_SAg_MCP1: BioMAP Diversity Plus: SAg Assay for Monocyte Chemoattractant Protein-1 (MCP1) Biomarker Activity (AID 2283090)
# Settings: primary human HUVEC with PBMC; actives raise or lower the signal
# Procedure: BSK_SAg is a cell-based, multiplexed-readout assay that uses umbilical vein endothelium and peripheral blood mononuclear cells, a human vascular primary cell co-culture, with measurements taken at 24 hours after chemical dosing in a 96-well plate.BSK_SAg_MCP1 is an assay component measured in the BSK_SAg assay. It measures MCP-1 antibody related to regulation of gene expression using ELISA technology.Data from the assay component BSK_SAg_MCP1 was analyzed into 1 assay endpoint. This assay endpoint, BSK_SAg_MCP1, was analyzed with bidirectional fitting relative to DMSO as the negative control and baseline of activity. Using a type of binding reporter, gain or loss-of-signal activity can be used to understand changes in the signaling as they relate to the gene CCL2. Furthermore, this assay endpoint can be referred to as a primary readout, because this assay has produced multiple assay endpoints where this one serves a signaling function. To generalize the intended target to other relatable targets, this assay endpoint is annotated to the cytokine intended target family, where the subfamily is chemotactic factor.
# The levels of cell surface (or secreted, indicated by the prefix "s") biomarker endpoints were measured by ELISA. Overt cytotoxicity to cells in confluent adherent cultures (all systems other than the BT system) was assessed by measuring total protein levels using sulforhodamine B (SRB) staining in parallel cultures at the time of biomarker measurements, indicated as SRB endpoints. For proliferation assays for adherent cell types, individual cell types are cultured at sub-confluence and relative cell numbers quantified by SRB staining at time points optimized for each system (48 h: 3C and CASM3C systems; 72 h: BT and HDF3CGF systems; 96 h: SAg system). SRB was performed by staining cells with 0.1% SRB after fixation with 10% TCA and reading wells at 560 nm.Viability and proliferation of PBMC (T cells) was quantified by Alamar Blue reduction for the SAg and BT systems. For PBMC viability (referred to as PBMC Cytotoxicity within the assay endpoint names), cells were plated (75,000/well in a 96-well plate) and then chemical samples added for 1 h before addition of activators, SEB and TSST-1 (20 ng/mL final concentration each). Cells were incubated for 90 h. Then, Alamar Blue (20 uL/well) (Invitrogen, Cat DAL1100) was added for 6 h, and the plates were read with a fluorescence microplate reader at 546/580 nm (excitation/emission). For PBMC proliferation, cells were plated and activated as above but incubated for only 16 h prior to addition of Alamar Blue. Plates were read after 6 h.
SMILES,outcome,AC50
COC(=O)c1ccccc1S(=O)(=O)NC(=O)Nc1nc(OC(F)F)cc(OC(F)F)n1,inactive,
CC(=O)S[C@@H]1CC2=CC(=O)CC[C@]2(C)[C@H]2CC[C@@]3(C)[C@@H](CC[C@@]34CCC(=O)O4)[C@H]12,,17.2 µM (active)
CC(=O)[C@H]1CC[C@H]2[C@@H]3CCC4=CC(=O)CC[C@]4(C)[C@H]3CC[C@]12C,inactive,
COC(=O)c1cccc(C)c1S(=O)(=O)NC(=O)Nc1nc(OCC(F)(F)F)nc(N(C)C)n1,inactive,
COc1c(Cl)ccc(Cl)c1C(=O)O,,11.8 µM (active)
CN(C)C(=O)Nc1ccc(Cl)c(Cl)c1,inactive,
CCCCOCCOCCOCc1cc2c(cc1CCC)OCO2,inactive,
CCSC(=O)N(CC(C)C)CC(C)C,inactive,
S=C(S)NCCNC(=S)S.[Mn+2].[S-]C([S-])=NCCN=C([S-])[S-].[Zn+2],inactive,
COc1nc(C)nc(NC(=O)NS(=O)(=O)c2ccccc2OCCCl)n1,inactive,
CCCCCOC(=O)COc1cc(N2C(=O)C3=C(CCCC3)C2=O)c(F)cc1Cl,inactive,
CCCOC(=O)c1ccc(C(=O)OCCC)nc1,inactive,
COC(=O)c1c(Cl)nn(C)c1S(=O)(=O)NC(=O)Nc1nc(OC)cc(OC)n1,inactive,
C=CCOC(Cn1ccnc1)c1ccc(Cl)cc1Cl (stereo not given),inactive,
CC(C)(C)[C@@H](O)[C@@H](Cc1ccc(Cl)cc1)n1cncn1,inactive,
CCNc1nc(N)nc(Cl)n1,inactive,
CCC(O)=C1C(=O)CC(C(=O)O)CC1=O (stereo not given),inactive,
COC(=O)c1ccc(CNS(C)(=O)=O)cc1S(=O)(=O)NC(=O)Nc1nc(OC)cc(OC)n1,inactive,
CCCCCCC(C)OC(=O)COc1nc(F)c(Cl)c(N)c1Cl (stereo not given),,29.8 µM (active)
Cc1nn(C)c(Oc2ccccc2)c1C=NOCc1ccc(C(=O)OC(C)(C)C)cc1,,7.6 µM (active)

SMILES,outcome,AC50
CCCCC(CC)CN1C(=O)C2C3C=CC(C3)C2C1=O (stereo not given),inactive,
N#CSCSc1nc2ccccc2s1,,7.7 µM (active) and 10.5 µM (active)
COC(=O)c1ccccc1C(=O)O,inactive,
CCCOC(=O)NCCCN(C)C,inactive,
S=C([S-])NCCNC(=S)[S-].[Mn+2],,30.3 µM (active)
COCCO,inactive,
C#CCOC(=O)[C@@H](C)Oc1ccc(Oc2ncc(Cl)cc2F)cc1,inactive,
COC(=O)CSc1cc(N=c2sc(=O)n3n2CCCC3)c(F)cc1Cl,inactive,
CCCCOC(=O)[C@@H](C)Oc1ccc(Oc2ccc(C(F)(F)F)cn2)cc1,inactive,
N[C@@H](Cc1cc(I)c(Oc2ccc(O)c(I)c2)c(I)c1)C(=O)O,inactive,
CC(C)(c1ccc(O)cc1)c1ccc(O)cc1,inactive,20 µM (active)
O=C(c1ccc(O)cc1O)c1ccc(O)cc1O,inactive,
CCOC(=O)[C@H](C)Oc1ccc(Oc2nc3ccc(Cl)cc3o2)cc1,inactive,
CCN(CC)C(=O)c1cccc(C)c1,inactive,
CCOC(=O)COc1cc(-n2ncc(C(F)(F)F)c(C)c2=O)c(F)cc1Cl,inactive,
O=C(O)c1ccccc1,inactive,
C[C@]12CC[C@@H]3c4ccc(O)cc4C[C@@H](CCCCCCCCCS(=O)CCCC(F)(F)C(F)(F)F)[C@H]3[C@@H]1CC[C@@H]2O (stereo not given in full),inactive,
CCC(C)OC(=O)N1CCCCC1CCO (stereo not given),inactive,
O=C(Nc1ccc([N+](=O)[O-])cc1Cl)c1cc(Cl)ccc1O,,0.148 µM (active)
